Results reported in the supplement of paper PMC10037445.
The full ranking holds about 2,900 compounds; the median of “NF-kB SEAP reporter activity, fold change vs agonist alone” is about 0.99, and the highest 2% start at about 2.6. The sample as a whole holds a higher share of the highest values than the screen did.

How the values were obtained:
[1] = system: RAW-Dual; assay: NF-kB SEAP reporter activity, fold change vs agonist alone; higher = enhanced NF-kB activity; settings: library stock concentration (final ~1000-fold dilution): 10 mM
In short: (§1)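 RAW-Dual macrophages (50,000 cells/well in DMEM, 384-well plates) received 50 nL of library stock by pin tool, then a PRR agonist 1 h later, and were kept at 37 °C, 5% CO2. After 20 hours, supernatant was read for IRF by QuantiLuc luminescence and for NF-κB by QuantiBlue absorbance at 620 nm. Reporter activity is fold change over agonist-alone wells. Cytotoxic wells had IncuCyte confluency below 70% of agonist controls in both mask sets.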

[2] = system: RAW-Dual; assay: NF-kB SEAP reporter activity, fold change vs agonist alone; cytotoxicity flag (confluency mask): not cytotoxic; higher = enhanced NF-kB activity
In short: as §1

[3] = system: RAW-Dual; assay: NF-kB SEAP reporter activity, fold change vs agonist alone; cytotoxicity flag (confluency mask): cytotoxic (confluency <70% of control); higher = enhanced NF-kB activity
In short: as §1

[4] = cytotoxicity flag (confluency mask): not cytotoxic, agonist: Imiquimod (TLR7) […]
[5] = cytotoxicity flag (confluency mask): not cytotoxic, agonist: MPLA (TLR4) […]
[6] = agonist: ODN 1826 (TLR9) 0.5 ug/mL
[7] = agonist: Pam2CSK4 (TLR2/6) 0.1 ug/mL
[8] = agonist: Pam3CSK4 (TLR2/1) 0.1 ug/mL

Which “NF-kB SEAP reporter activity” value [1, 4] does the source give for `COc1ccc(Cn2ccc3ccc(C(=O)NO)cc32)cc1` here?
Its value is 0.789.

And the “NF-kB SEAP reporter activity” value [1, 5]?
Its value is 0.903.

For `CCN(CC)Cc1ccc2cc(COC(=O)Nc3ccc(C(=O)NO)cc3)ccc2c1.Cl.O`, which “NF-kB SEAP reporter activity” value [1, 4] is on record?
The value was 0.805.

And the “NF-kB SEAP reporter activity” value [1, 5]?
Its value is 1.17.

What does the source list for `CCN(CC)Cc1ccc2cc(COC(=O)Nc3ccc(C(=O)NO)cc3)ccc2c1.Cl.O` (library stock concentration (final ~1000-fold dilution): 10 mM)?
NF-kB SEAP reporter activity ([2]; agonist: LPS (TLR4) 0.1 ug/mL): 7.02; NF-kB SEAP reporter activity [2, 6]: 0.922; NF-kB SEAP reporter activity [2, 7]: 1.87; NF-kB SEAP reporter activity [2, 8]: 1.04

Which “NF-kB SEAP reporter activity” value ([2]; agonist: LPS (TLR4) 0.1 ug/mL) does the source give for `COCc1ccc(-c2ccc3ncc(C(N)=O)c(NC(C)C4CCOCC4)c3c2)cn1` (stereo unspecified) (library stock concentration (final ~1000-fold dilution): 10 mM) here?
The value was 1.75.

What about the “NF-kB SEAP reporter activity” value [2, 6] of the same compound?
The value was 1.19.

What about the “NF-kB SEAP reporter activity” value [2, 7] of the same compound?
Its value is 1.45.

And the “NF-kB SEAP reporter activity” value [2, 8]?
The value was 2.13.

Which “NF-kB SEAP reporter activity” value [1, 4] does the source give for `COCc1ccc(-c2ccc3ncc(C(N)=O)c(NC(C)C4CCOCC4)c3c2)cn1` (stereo unspecified) here?
Its value is 0.993.

What about the “NF-kB SEAP reporter activity” value [1, 5] of the same compound?
The value was 1.35.

For `O=S(=O)(NCCN1CCNCC1)c1ccc(NC2CCCCC2)c(NCc2ccccc2)c1` (library stock concentration (final ~1000-fold dilution): 10 mM), which “NF-kB SEAP reporter activity” value ([3]; agonist: LPS (TLR4) 0.1 ug/mL) is on record?
The value was 1.57.

What about the “NF-kB SEAP reporter activity” value [3, 6] of the same compound?
The value was 1.13.

And the “NF-kB SEAP reporter activity” value [3, 7]?
The value was 1.04.

What about the “NF-kB SEAP reporter activity” value [3, 8] of the same compound?
Its value is 1.73.

With `O=S(=O)(NCCN1CCNCC1)c1ccc(NC2CCCCC2)c(NCc2ccccc2)c1` as the compound, how does the “NF-kB SEAP reporter activity” value ([1]; cytotoxicity flag (confluency mask): cytotoxic (confluency <70% of control), agonist: Imiquimod (TLR7) […]) read?
Its value is 1.27.

And the “NF-kB SEAP reporter activity” value ([1]; cytotoxicity flag (confluency mask): cytotoxic (confluency <70% of control), agonist: MPLA (TLR4) […])?
The value was 2.03.

For `CN(C)CCCSC(=N)N.Cl.Cl` (library stock concentration (final ~1000-fold dilution): 10 mM), which “NF-kB SEAP reporter activity” value ([2]; agonist: LPS (TLR4) 0.1 ug/mL) is on record?
Its value is 1.14.

And the “NF-kB SEAP reporter activity” value [2, 6]?
Its value is 0.97.

What about the “NF-kB SEAP reporter activity” value [2, 7] of the same compound?
The value was 1.01.

What about the “NF-kB SEAP reporter activity” value [2, 8] of the same compound?
Its value is 0.975.

`CN(C)CCCSC(=N)N.Cl.Cl` was tested. Which “NF-kB SEAP reporter activity” value [1, 4] did it give?
Its value is 0.831.

And the “NF-kB SEAP reporter activity” value [1, 5]?
Its value is 0.973.

For `CC(C)CC(NC(=O)C1OC1C(=O)O)C(=O)NCCCCNC(=N)N` (stereo unspecified) (library stock concentration (final ~1000-fold dilution): 10 mM), which “NF-kB SEAP reporter activity” value ([2]; agonist: LPS (TLR4) 0.1 ug/mL) is on record?
Its value is 0.999.

What about the “NF-kB SEAP reporter activity” value [2, 6] of the same compound?
Its value is 1.01.

And the “NF-kB SEAP reporter activity” value [2, 7]?
Its value is 1.12.

And the “NF-kB SEAP reporter activity” value [2, 8]?
Its value is 1.12.

Which results are given for `CC(C)CC(NC(=O)C1OC1C(=O)O)C(=O)NCCCCNC(=N)N` (stereo unspecified)?
NF-kB SEAP reporter activity [1, 4]: 0.971; NF-kB SEAP reporter activity [1, 5]: 1.11

With `CC(=O)C(=O)Oc1ccccc1C(=O)O` as the compound, how does the “NF-kB SEAP reporter activity” value [1, 4] read?
The value was 1.46.

What about the “NF-kB SEAP reporter activity” value [1, 5] of the same compound?
Its value is 1.68.

Which “NF-kB SEAP reporter activity” value ([2]; agonist: LPS (TLR4) 0.1 ug/mL) does the source give for `CC(=O)C(=O)Oc1ccccc1C(=O)O` (library stock concentration (final ~1000-fold dilution): 10 mM) here?
The value was 1.07.

What about the “NF-kB SEAP reporter activity” value [2, 6] of the same compound?
Its value is 1.04.

And the “NF-kB SEAP reporter activity” value [2, 7]?
The value was 0.887.

What about the “NF-kB SEAP reporter activity” value [2, 8] of the same compound?
The value was 1.12.

For `O=S(=O)(N=Cc1c(O)ccc2ccccc12)c1cccs1`, which “NF-kB SEAP reporter activity” value [1, 4] is on record?
The value was 0.768.

And the “NF-kB SEAP reporter activity” value [1, 5]?
Its value is 1.03.

With `NNC(=O)c1ccncc1` (library stock concentration (final ~1000-fold dilution): 10 mM) as the compound, how does the “NF-kB SEAP reporter activity” value ([2]; agonist: LPS (TLR4) 0.1 ug/mL) read?
The value was 1.22.

And the “NF-kB SEAP reporter activity” value [2, 6]?
Its value is 1.05.

What about the “NF-kB SEAP reporter activity” value [2, 7] of the same compound?
Its value is 1.09.

And the “NF-kB SEAP reporter activity” value [2, 8]?
Its value is 1.05.

With `NNC(=O)c1ccncc1` as the compound, how does the “NF-kB SEAP reporter activity” value [1, 4] read?
Its value is 0.948.

What about the “NF-kB SEAP reporter activity” value [1, 5] of the same compound?
Its value is 1.05.

Which “NF-kB SEAP reporter activity” value ([2]; agonist: LPS (TLR4) 0.1 ug/mL) does the source give for `O=S(=O)(N=Cc1c(O)ccc2ccccc12)c1cccs1` (library stock concentration (final ~1000-fold dilution): 10 mM) here?
Its value is 1.28.

And the “NF-kB SEAP reporter activity” value [2, 6]?
Its value is 0.662.

And the “NF-kB SEAP reporter activity” value [2, 7]?
Its value is 1.04.

What about the “NF-kB SEAP reporter activity” value [2, 8] of the same compound?
The value was 0.853.

Which “NF-kB SEAP reporter activity” value [1, 4] does the source give for `O=C(N/N=C/c1c(O)ccc2ccccc12)c1ccncc1` here?
The value was 2.57.

And the “NF-kB SEAP reporter activity” value [1, 5]?
Its value is 1.75.

How did the “NF-kB SEAP reporter activity” value ([2]; agonist: LPS (TLR4) 0.1 ug/mL) turn out when `O=C(N/N=C/c1c(O)ccc2ccccc12)c1ccncc1` (library stock concentration (final ~1000-fold dilution): 10 mM) was run?
Its value is 2.18.

What about the “NF-kB SEAP reporter activity” value [2, 6] of the same compound?
The value was 2.

What about the “NF-kB SEAP reporter activity” value [2, 7] of the same compound?
Its value is 1.15.

What about the “NF-kB SEAP reporter activity” value [2, 8] of the same compound?
Its value is 1.92.
